Compound activity from PubChem BioAssay.
Cruzain inh noDet: cruzain (T. cruzi) inhibition without detergent | purified cruzain, Z-FR-AMC fluorescence, no detergent | 200,000 tested, 2.3% active | Potency, µM, most hits filed as inhibitors; further: nearly all actives have a fitted effect of over 40% in size
Target sequence (P25779 123-467 limits assumed): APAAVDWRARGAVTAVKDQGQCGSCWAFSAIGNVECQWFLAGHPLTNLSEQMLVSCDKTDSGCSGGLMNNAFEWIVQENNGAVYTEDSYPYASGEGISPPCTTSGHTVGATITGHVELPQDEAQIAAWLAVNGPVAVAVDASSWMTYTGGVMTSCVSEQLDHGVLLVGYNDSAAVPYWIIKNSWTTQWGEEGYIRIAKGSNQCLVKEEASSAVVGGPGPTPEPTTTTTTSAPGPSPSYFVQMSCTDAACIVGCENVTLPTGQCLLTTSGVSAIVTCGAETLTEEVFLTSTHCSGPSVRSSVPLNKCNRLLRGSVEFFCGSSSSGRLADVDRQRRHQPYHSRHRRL
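Detergent-free condition (0.00005% Triton X-100) in acetate buffer pH 5.5 with DTT. 1.5 nM enzyme and compound were pre-mixed 15 min, then 2 uM Z-FR-AMC substrate added; reaction progress from fluorescence change between first and third reads (60 s).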
Cruzain inh Det: cruzain (T. cruzi) inhibition with detergent; P25779; purified cruzain, Z-FR-AMC fluorescence, 0.01% Triton; Potency, µM, actives largely listed as inhibitors; 200,000 tested, 0.43% active; further: nearly all actives have a fitted effect of over 40% in size
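In this qHTS format, compounds are incubated with 1.5 nM cruzain for 15 min at room temperature before 2 uM Z-FR-AMC is added. Release of AMC is followed at 360/450 nm, and progress is taken as the 60 s fluorescence difference.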
Hits are given with their value. This is a sample that favours compounds with a hit; in the whole collection about 2.5% have one here. The call rests on the fitted dose curve; in most records, active means well fitted curve in the direction sought with a large enough effect; inconclusive means small, poorly fitted or top-dose-only effect, or another doubt; inactive means no such curve, though single readings can be large; an effect the other way counts as inactive or inconclusive.

What do the screens show for `CCN1CCN(C(=S)Nc2ccc(Cl)cc2Cl)CC1`?
Cruzain inh noDet: inactive; Cruzain inh Det: inactive

Results for CO[C@]12C[C@@H](COC(=O)c3cncc(Br)c3)CN(C)[C@@H]1Cc1cn(C)c3cccc2c13 ?
Cruzain inh noDet: inactive; Cruzain inh Det: inactive

What do the screens show for `COc1ccc(NC(=O)CN2C(=O)C3(SCC(=O)N3c3ccccc3)c3ccccc32)cc1Cl` (stereo not drawn)?
Cruzain inh noDet: 20µM; Cruzain inh Det: inactive

What do the screens show for `O=C(Cc1ccsc1)NCC(c1ccco1)N1CCCCC1` (stereo not drawn)?
Cruzain inh noDet: inactive; Cruzain inh Det: inactive

What do the screens show for `Cc1nn(-c2ccccc2)c(Cl)c1/C=C1/C(=N)N2N=C(C(C)C)SC2=NC1=O`?
Cruzain inh noDet: inconclusive; Cruzain inh Det: inactive

How did O=C(Nc1ccc(NC(=O)c2cccs2)cc1)c1ccc(Cl)cc1 do in these assays?
Cruzain inh noDet: inactive; Cruzain inh Det: inactive

What do the screens show for `Cc1ccc(NC(=O)Cn2nnc(C(=O)NCc3cccs3)c2N)cc1Cl`?
Cruzain inh noDet: 25µM; Cruzain inh Det: inactive

How did COCCN(CCOC)c1nc(C)nc2c1nc(-c1ccccc1)n2CC1CCN(C)CC1 do in these assays?
Cruzain inh noDet: inactive; Cruzain inh Det: inactive

What do the screens show for `CCOc1ccc(NC(=O)c2ccc(-c3nc(COc4ccccc4)c(C)o3)cc2)cc1`?
Cruzain inh noDet: inactive; Cruzain inh Det: inactive

What do the screens show for `Nc1nc2c(ncn2[C@@H]2O[C@H](CO)[C@@H](O)[C@@H]2O)c(=[SH+])[nH]1.O=[N+]([O-])c1ccc(O)[c]([Hg])c1`?
Cruzain inh noDet: inactive; Cruzain inh Det: inactive

What do the screens show for `COc1cccc(CNC(=O)c2cc3c(=O)n(Cc4cccnc4)ccc3nc2C)c1`?
Cruzain inh noDet: inactive; Cruzain inh Det: inactive

What do the screens show for `CC1=C(C(=O)Nc2ccc(Cl)cc2)C(c2cccs2)n2nc(SCc3cccc(Cl)c3)nc2N1` (stereo not drawn)?
Cruzain inh noDet: 3.2µM; Cruzain inh Det: inactive

How did COC(=O)[C@@H](O)CC[C@@H](C)Cc1c(OC)c(OC)c(C)c(OC)c1OC do in these assays?
Cruzain inh noDet: inactive; Cruzain inh Det: inactive

How did Cc1cccc2c1N(C(=O)c1ccco1)C(C)(C)c1ssc(=S)c1-2 do in these assays?
Cruzain inh noDet: inactive; Cruzain inh Det: inactive

What do the screens show for `O=C(O)CCc1ccc(-c2ccccc2)n1CC(=O)Nc1ccccc1C(F)(F)F`?
Cruzain inh noDet: inactive; Cruzain inh Det: inactive

How did COc1ccc(NC(=O)CSc2ccc3c4c(cccc24)C(=O)c2ccccc2-3)cc1 do in these assays?
Cruzain inh noDet: 13µM; Cruzain inh Det: inactive

Results for O=C(NCCc1ccc(Cl)cc1)c1ccc2c(c1)N(Cc1ccccc1)C(=O)CS2 ?
Cruzain inh noDet: 32µM; Cruzain inh Det: inactive

How did N#CC1=C(S)N=C(N)C(c2nc(-c3ccccc3)cs2)C12CCCCC2 (stereo not drawn) do in these assays?
Cruzain inh noDet: inactive; Cruzain inh Det: inactive

How did COc1ccc(/C=N/NC(=O)c2cccc([N+](=O)[O-])c2)cc1OC(=O)c1ccccc1 do in these assays?
Cruzain inh noDet: 25µM; Cruzain inh Det: inactive

How did CCc1cccc(NC(=O)Cn2c(C(=O)OC)cc3sc(Cl)cc32)c1 do in these assays?
Cruzain inh noDet: inactive; Cruzain inh Det: inactive

What do the screens show for `O=C(NCCc1ccccc1)c1cc(-c2ccc(Cl)c(Cl)c2)on1`?
Cruzain inh noDet: inactive; Cruzain inh Det: inactive

How did O=C(CNC(=O)c1ccccc1F)OCC(=O)N1CCCc2ccccc21 do in these assays?
Cruzain inh noDet: 10µM; Cruzain inh Det: 10µM

What do the screens show for `CCCCNC(=S)N(C)/N=C/c1sc(N2CCCCC2)nc1-c1cccs1`?
Cruzain inh noDet: inactive; Cruzain inh Det: inactive

Results for CN(C)CCNc1oc(/C=C/c2ccccc2)nc1C#N ?
Cruzain inh noDet: 25.1µM; Cruzain inh Det: inactive

How did COc1ccc(NC(=O)Nc2nnc(N3CCCC3)s2)cc1 do in these assays?
Cruzain inh noDet: inactive; Cruzain inh Det: inactive

How did CCOc1ccc(C(=O)NCC(=O)OCC(=O)Nc2ccccc2OCC)cc1 do in these assays?
Cruzain inh noDet: inactive; Cruzain inh Det: inactive

Results for O=C(COc1ccccc1)NC(=S)Nc1ccc2c3c(cccc13)CC2 ?
Cruzain inh noDet: inconclusive; Cruzain inh Det: inactive

How did CCCCOc1ccc(C(=O)Nc2nnc3n2CCS3)cc1 do in these assays?
Cruzain inh noDet: inactive; Cruzain inh Det: inactive

Results for CCc1cc[n+](/C(C(=S)Nc2cccc(C)c2)=C(/[O-])c2ccc(C)c([N+](=O)[O-])c2)cc1 ?
Cruzain inh noDet: inactive; Cruzain inh Det: inactive

Results for COc1ccccc1NC(=O)C(=O)NCCc1csc(-c2cccc(F)c2)n1 ?
Cruzain inh noDet: inactive; Cruzain inh Det: inactive

How did Cc1nnc(NCc2ccc(F)cc2)c2c1nnn2Cc1ccccc1Cl do in these assays?
Cruzain inh noDet: inactive; Cruzain inh Det: inactive
